The structures appear in SMILES notation. Records with an inconclusive call do not appear. Some structures have more than one record in an assay (separate samples or runs), and their calls can disagree. Active and inactive are the calls of the source. Rule for the calls, unless noted: active = hit-call score of the fitted dose curve at least 0.9, where 1 is the maximum; inactive = score below 0.9.

In experiment [1] the target is Retinoic acid receptor RXR-alpha (Homo sapiens) (UniProt P19793). Description: ATG_RXRa_TRANS: Attagene TRANS-FACTORIAL HepG2 Assay for human Retinoid X Receptor alpha (RXRa) (AID 2283012; active = hit-call score of the fitted dose curve at least 0.9, where 1 is the maximum). The gist of the method: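 Cells (HepG2) carried transiently transfected GAL4-responsive reporter units. Following a 24 h chemical incubation, reporter mRNA induction was read via RT-PCR fragment analysis; DMSO served as negative control and baseline.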
Sequence of Retinoic acid receptor RXR-alpha (Homo sapiens) (P19793 whole entry, looked up, the tested form may be a part): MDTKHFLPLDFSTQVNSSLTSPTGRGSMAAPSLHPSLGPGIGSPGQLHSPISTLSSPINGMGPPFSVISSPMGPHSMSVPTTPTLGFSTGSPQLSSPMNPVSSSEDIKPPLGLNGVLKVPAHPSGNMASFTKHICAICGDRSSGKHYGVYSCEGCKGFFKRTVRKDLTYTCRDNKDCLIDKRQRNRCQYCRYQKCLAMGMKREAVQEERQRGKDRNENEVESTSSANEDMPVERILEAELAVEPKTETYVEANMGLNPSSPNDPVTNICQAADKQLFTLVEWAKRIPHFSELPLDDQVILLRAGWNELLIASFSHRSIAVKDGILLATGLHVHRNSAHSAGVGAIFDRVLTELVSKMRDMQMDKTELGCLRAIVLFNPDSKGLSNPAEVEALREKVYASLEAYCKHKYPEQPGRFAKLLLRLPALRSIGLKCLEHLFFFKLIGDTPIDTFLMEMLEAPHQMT

For experiment [2], the target named is human Retinoid X Receptor beta (RXRb), RXRB (gene 6257) (UniProt P28702). Put plainly: ATG_RXRb_TRANS: Attagene TRANS-FACTORIAL HepG2 Assay for human Retinoid X Receptor beta (RXRb) (AID 2283013; active = hit-call score of the fitted dose curve at least 0.9, where 1 is the maximum). The gist of the method:
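Multiplexed TRANS reporter assay in HepG2; 24 h dosing; reporter mRNA by RT-PCR/CE fluorescence; gain-of-signal relative to DMSO.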

Experiment [3] addresses human Thyroid Receptor alpha (THRa1), THRA (gene 7067) (UniProt P10827). Description: ATG_THRa1_TRANS: Attagene TRANS-FACTORIAL HepG2 Assay for human Thyroid Receptor alpha (THRa1) (AID 2283014; active = hit-call score of the fitted dose curve at least 0.9, where 1 is the maximum). The gist of the method: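 First, HepG2 cells receive multiple GAL4-UAS reporter units and the chimeric receptor. They are then dosed for 24 h, after which RNA is reverse-transcribed, amplified, labelled, HpaI-cut and sized by capillary electrophoresis; gain relative to DMSO is scored.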

Read-out in experiment [4]: E-selectin (Homo sapiens) (UniProt P16581)
Description: BSK_3C_Eselectin: BioMAP Diversity Plus: 3C Assay for Eselectin Biomarker Activity (AID 2283015).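 Note: cell surface E-selectin protein quantified by ELISA 24 h after dosing.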 The conditions noted are these: primary human endothelial cells (HUVEC); actives raise or lower the signal. The gist of the method:
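Human vascular endothelium from umbilical vein is exposed to test chemicals for 24 h. E-selectin levels are read by ELISA and compared with DMSO controls.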

Read-out in experiment [5]: Interleukin-1 alpha (IL1a), IL1A (gene 3552)
Description: BSK_BE3C_IL1a: BioMAP Diversity Plus: BE3C Assay for Interleukin-1 alpha (IL1a) Biomarker Activity (AID 2283016). To be noted: primary human bronchial epithelial cells; actives raise or lower the signal. The gist of the method:
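Cultures of primary human bronchial epithelial cells receive test chemical. After 24 h, IL-1a is quantified by ELISA, while parallel wells are fixed in TCA and SRB-stained for total protein. Changes in either direction are fitted relative to DMSO.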

Read-out in experiment [6]: Monocyte Chemoattractant Protein-1 (MCP1), CCL2 (gene 6347)
Put plainly: BSK_3C_MCP1: BioMAP Diversity Plus: 3C Assay for Monocyte Chemoattractant Protein-1 (MCP1) Biomarker Activity (AID 2283017). To be noted: primary human endothelial cells (HUVEC); actives raise or lower the signal. In a few lines: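 Endothelial cells from human umbilical vein are dosed with chemical, cultured 24 h, then assayed for MCP-1 by ELISA; both increases and decreases are modelled against DMSO controls.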

Read-out in experiment [7]: Monocyte Chemoattractant Protein-1 (MCP1), CCL2 (gene 6347)
Description: BSK_4H_MCP1: BioMAP Diversity Plus: 4H Assay for Monocyte Chemoattractant Protein-1 (MCP1) Biomarker Activity (AID 2283018). To be noted: primary human endothelial cells (HUVEC); actives raise or lower the signal. The gist of the method:
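Readout: MCP-1 ELISA on compound-treated HUVEC, sampled 24 h post-dosing. Baseline and negative control DMSO; bidirectional fit. Overt toxicity checked alongside by sulforhodamine B protein staining at time of biomarker measurement.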

Read-out in experiment [8]: Human Leukocyte Antigen - DR isotype (HLADR), HLA-DRA (gene 3122)
Description: BSK_3C_HLADR: BioMAP Diversity Plus: 3C Assay for Human Leukocyte Antigen - DR isotype (HLADR) Biomarker Activity (AID 2283019).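 Note: ELISA of cell-surface HLA-DR on HUVEC 24 h after dosing.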 The conditions noted are these: primary human endothelial cells (HUVEC); actives raise or lower the signal. In a few lines: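 Endothelial cells from human umbilical vein are treated with test chemical; after 24 h, HLA-DR levels are measured by ELISA. Data are fitted in both directions using DMSO as the baseline.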

Read-out in experiment [9]: Interleukin-8 (IL8), CXCL8 (gene 3576)
Put plainly: BSK_3C_IL8: BioMAP Diversity Plus: 3C Assay for Interleukin-8 (IL8) Biomarker Activity (AID 2283020). To be noted: primary human endothelial cells (HUVEC); actives raise or lower the signal. The gist of the method:
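Human vascular endothelial cells (umbilical vein) in the 3C system; IL-8 level detected by ELISA at 24 h post-dose, with DMSO as baseline.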

Read-out in experiment [10]: Monokine induced gamma interferon (MIG), CXCL9 (gene 4283)
Description: BSK_3C_MIG: BioMAP Diversity Plus: 3C Assay for Monokine induced gamma interferon (MIG) Biomarker Activity (AID 2283021). To be noted: primary human endothelial cells (HUVEC); actives raise or lower the signal. In a few lines:
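After 24 h of treatment, human umbilical vein endothelial cultures (3C system) had their MIG biomarker level determined by ELISA, with DMSO serving as negative control.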

The nature of experiment [11]: BSK_3C_SRB: Viability Assessment in the BioMAP Diversity Plus: 3C Assay (AID 2283023).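 Note: cells read 24 h after compound dosing; fitted both ways against DMSO so a hit may be signal rise or drop.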 The conditions noted are these: primary human endothelial cells (HUVEC). In a few lines: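 Cells were dosed with chemical, cultured 24 h, fixed with 10% TCA, stained with 0.1% SRB and read at 560 nm. Human umbilical vein endothelium was used; DMSO served as negative control and baseline.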

Read-out in experiment [12]: Matrix Metallopeptidase 1 (MMP1), MMP1 (gene 4312)
Put plainly: BSK_BE3C_MMP1: BioMAP Diversity Plus: BE3C Assay for Matrix Metallopeptidase 1 (MMP1) Biomarker Activity (AID 2283024). The conditions noted are these: primary human bronchial epithelial cells; actives raise or lower the signal. In a few lines:
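Dose cells, wait 24 h, run MMP1 ELISA; cells are human bronchial epithelial primaries. Both increases and decreases relative to DMSO counted.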

Read-out in experiment [13]: Pselectin, SELP (gene 6403)
Put plainly: BSK_4H_Pselectin: BioMAP Diversity Plus: 4H Assay for Pselectin Biomarker Activity (AID 2283026). The conditions noted are these: primary human endothelial cells (HUVEC); actives raise or lower the signal. The gist of the method:
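Human vascular endothelium from umbilical vein; P-selectin measured by ELISA at 24 h post-dose, with cytotoxicity checked by sulforhodamine B total-protein staining in parallel cultures (0.1% SRB after 10% TCA fixation, read at 560 nm).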

The nature of experiment [14]: BSK_4H_SRB: Viability Assessment in the BioMAP Diversity Plus: 4H Assay (AID 2283027).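 Note: cells exposed to compound for 24 h before staining.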 To be noted: primary human endothelial cells (HUVEC). In a few lines:
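Absorbance at 560 nm of SRB-stained total protein served as the viability read-out in confluent primary human umbilical vein endothelium 24 h after chemical treatment. Curves were fitted bidirectionally against DMSO as negative control.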

Experiment [15] in a line: BSK_BE3C_SRB: Viability Assessment in the BioMAP Diversity Plus: BE3C Assay (AID 2283028). The conditions noted are these: primary human bronchial epithelial cells. The gist of the method: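 Overt cytotoxicity was assessed as total protein in confluent human primary bronchial epithelial cultures 24 h after chemical addition, using 0.1% sulforhodamine B staining read at 560 nm.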

Read-out in experiment [16]: Urokinase-type plasminogen activator receptor (uPAR), PLAUR (gene 5329)
Put plainly: BSK_4H_uPAR: BioMAP Diversity Plus: 4H Assay for Urokinase-type plasminogen activator receptor (uPAR) Biomarker Activity (AID 2283030). To be noted: primary human endothelial cells (HUVEC); actives raise or lower the signal. In a few lines: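 Chemicals are dosed onto human vascular endothelial primary cells (umbilical vein). After 24 h, uPAR is read by ELISA. Gain or loss of signal is fitted relative to DMSO.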

Read-out in experiment [17]: Vascular endothelial growth factor receptor 2 (Homo sapiens) (UniProt P35968)
Description: BSK_4H_VEGFRII: BioMAP Diversity Plus: 4H Assay for Vascular endothelial growth factor receptor 2 (VEGFR2) Biomarker Activity (AID 2283031). To be noted: primary human endothelial cells (HUVEC); actives raise or lower the signal. The gist of the method: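 VEGFRII levels on human vascular endothelial primary cells were determined by ELISA at 24 hours post-dosing, with gain- or loss-of-signal fitted against DMSO controls.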

Read-out in experiment [18]: Human Leukocyte Antigen - DR isotype (HLADR), HLA-DRA (gene 3122)
Put plainly: BSK_BE3C_HLADR: BioMAP Diversity Plus: BE3C Assay for Human Leukocyte Antigen - DR isotype (HLADR) Biomarker Activity (AID 2283032). To be noted: primary human bronchial epithelial cells; actives raise or lower the signal. The gist of the method:
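Signal came from an ELISA for HLA-DR in human bronchial epithelial primary cells harvested 24 h after treatment; gain- and loss-of-signal fitting used DMSO controls as reference.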

Read-out in experiment [19]: Vascular cell adhesion molecule 1 (VCAM1), VCAM1 (gene 7412)
Put plainly: BSK_4H_VCAM1: BioMAP Diversity Plus: 4H Assay for Vascular cell adhesion molecule 1 (VCAM1) Biomarker Activity (AID 2283033).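 Note: cell-surface VCAM-1 protein measured by ELISA.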 The conditions noted are these: primary human endothelial cells (HUVEC); actives raise or lower the signal. In a few lines: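 Endpoint derived from bidirectional fitting against DMSO controls of VCAM-1 ELISA signal in umbilical vein endothelial cells sampled at 24 h following treatment.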

For experiment [20], the target named is human Vitamin D Receptor (VDR), VDR (gene 7421) (UniProt P11473). Put plainly: ATG_VDR_TRANS: Attagene TRANS-FACTORIAL HepG2 Assay for human Vitamin D Receptor (VDR) (AID 2283022; active = hit-call score of the fitted dose curve at least 0.9, where 1 is the maximum). In a few lines:
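Fluorescence of labelled reporter cDNA fragments, resolved by capillary electrophoresis, gives mRNA induction after 24 h treatment of HepG2 cells carrying transfected Gal4-fusion reporter units. Activity is fitted in the positive direction with DMSO as baseline.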

Sequence of E-selectin (Homo sapiens) (P16581 whole entry, looked up): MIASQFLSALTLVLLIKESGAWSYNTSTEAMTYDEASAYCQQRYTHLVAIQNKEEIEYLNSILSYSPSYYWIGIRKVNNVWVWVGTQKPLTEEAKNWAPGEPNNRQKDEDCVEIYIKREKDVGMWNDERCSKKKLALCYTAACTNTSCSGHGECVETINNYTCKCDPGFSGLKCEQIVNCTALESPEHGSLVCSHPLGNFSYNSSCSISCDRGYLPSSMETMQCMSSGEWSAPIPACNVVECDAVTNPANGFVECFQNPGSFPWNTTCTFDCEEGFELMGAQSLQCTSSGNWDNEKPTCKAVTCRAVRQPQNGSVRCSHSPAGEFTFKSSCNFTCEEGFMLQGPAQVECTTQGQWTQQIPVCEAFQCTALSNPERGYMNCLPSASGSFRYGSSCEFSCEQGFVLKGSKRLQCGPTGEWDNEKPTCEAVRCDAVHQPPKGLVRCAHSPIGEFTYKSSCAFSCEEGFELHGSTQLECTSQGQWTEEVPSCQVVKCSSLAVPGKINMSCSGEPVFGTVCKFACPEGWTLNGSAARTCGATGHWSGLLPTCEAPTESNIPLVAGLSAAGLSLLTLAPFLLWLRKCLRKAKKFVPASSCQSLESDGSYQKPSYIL
Sequence of human Thyroid Receptor alpha (THRa1), THRA (gene 7067) (P10827 whole entry, looked up, the tested form may be a part): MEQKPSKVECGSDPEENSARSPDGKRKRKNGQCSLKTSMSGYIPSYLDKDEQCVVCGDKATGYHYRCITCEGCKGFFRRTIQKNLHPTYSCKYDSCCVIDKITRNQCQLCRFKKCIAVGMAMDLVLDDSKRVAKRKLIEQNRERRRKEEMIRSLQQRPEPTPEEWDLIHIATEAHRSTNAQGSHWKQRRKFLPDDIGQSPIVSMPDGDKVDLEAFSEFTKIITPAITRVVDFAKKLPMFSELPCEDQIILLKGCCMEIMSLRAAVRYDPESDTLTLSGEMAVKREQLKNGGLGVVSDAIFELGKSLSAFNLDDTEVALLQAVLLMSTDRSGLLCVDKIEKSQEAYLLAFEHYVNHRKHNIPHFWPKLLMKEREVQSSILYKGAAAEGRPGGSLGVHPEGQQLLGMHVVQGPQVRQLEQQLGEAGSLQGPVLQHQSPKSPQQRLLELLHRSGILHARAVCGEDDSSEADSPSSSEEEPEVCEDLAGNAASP
Sequence of human Retinoid X Receptor beta (RXRb), RXRB (gene 6257) (P28702 whole entry, looked up): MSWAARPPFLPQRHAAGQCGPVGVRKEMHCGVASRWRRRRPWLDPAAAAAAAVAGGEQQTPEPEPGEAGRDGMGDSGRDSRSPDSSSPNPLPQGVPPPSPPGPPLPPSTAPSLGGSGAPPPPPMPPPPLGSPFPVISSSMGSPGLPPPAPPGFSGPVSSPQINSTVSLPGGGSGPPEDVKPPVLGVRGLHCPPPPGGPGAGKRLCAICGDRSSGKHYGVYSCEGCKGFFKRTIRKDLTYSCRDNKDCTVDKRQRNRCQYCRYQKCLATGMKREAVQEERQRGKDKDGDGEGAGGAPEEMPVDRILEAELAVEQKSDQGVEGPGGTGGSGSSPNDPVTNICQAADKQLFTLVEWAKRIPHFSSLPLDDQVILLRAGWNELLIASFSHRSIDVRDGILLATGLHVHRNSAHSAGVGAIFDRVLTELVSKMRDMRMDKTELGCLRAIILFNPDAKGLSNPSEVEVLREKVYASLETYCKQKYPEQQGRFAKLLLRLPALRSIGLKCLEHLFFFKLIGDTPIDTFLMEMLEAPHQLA
Sequence of human Vitamin D Receptor (VDR), VDR (gene 7421) (P11473 whole entry, looked up, the tested form may be a part): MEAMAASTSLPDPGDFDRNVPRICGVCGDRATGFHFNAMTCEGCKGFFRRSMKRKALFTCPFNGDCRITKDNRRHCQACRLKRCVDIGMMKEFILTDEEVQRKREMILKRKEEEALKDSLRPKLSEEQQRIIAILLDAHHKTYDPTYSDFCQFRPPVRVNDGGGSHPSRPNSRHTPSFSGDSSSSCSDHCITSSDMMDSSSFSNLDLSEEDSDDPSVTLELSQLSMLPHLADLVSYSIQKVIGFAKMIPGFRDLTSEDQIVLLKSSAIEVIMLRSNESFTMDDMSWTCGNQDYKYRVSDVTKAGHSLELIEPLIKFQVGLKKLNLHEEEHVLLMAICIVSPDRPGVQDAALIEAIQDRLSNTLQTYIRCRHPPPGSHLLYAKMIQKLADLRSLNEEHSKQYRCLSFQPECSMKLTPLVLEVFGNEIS

Take `O=C(c1ccc(O)cc1)c1ccc(O)cc1O`: the compound was called inactive in experiment [1], in [2], in [3], in experiment [4], in [5] and in [6]. The outcome in experiment [7], in [8], in [9], in experiment [10], in experiment [11] and in experiment [12] was inactive. In addition, the outcome in experiment [13], in experiment [14], in experiment [15], in experiment [16], in [17] and in experiment [18] was inactive. Moreover, the result in experiment [19] was inactive. The AC50 is 12.9 µM (active) in experiment [12], 9.72 µM (active) in [16] and 20 µM (active) in [18].
Take `CC(CC=O)CCCC(C)(C)O` (stereo unspecified): the call in [1], in experiment [2] and in experiment [3] was inactive.
Consider `CC(=O)c1ccc[nH]1`, for which the compound was classed as inactive in experiment [1], in experiment [2] and in experiment [3].
Turning to `O=C1c2ccccc2C(=O)C1c1nc2ccccc2c(Br)c1O`, the compound was classed as inactive in experiment [1], in experiment [2] and in [3].
With `O=C(O)CCCC[C@@H]1SC[C@@H]2NC(=O)N[C@@H]21`, the call in experiment [1], in experiment [2] and in experiment [3] was inactive.
`CCCCCCCC/C=C\CCCCCCCC(=O)O`: the call in experiment [1] and in experiment [3] was inactive. In [2], the half-maximal activity concentration (AC50) is 68 µM (active).
With `Cc1cccc(N(C)C(=S)Oc2ccc3ccccc3c2)c1`, the call in experiment [1] and in experiment [3] was inactive. In addition, in experiment [2], the AC50 is 32.6 µM (active).
In the case of `C=CCOCC(O)CCl` (stereo unspecified), the outcome in experiment [1], in experiment [2], in experiment [3], in [4], in [5] and in experiment [6] was inactive. Further, the result in [7], in experiment [8], in experiment [9], in experiment [10], in experiment [20] and in [11] was inactive. The result in experiment [12], in experiment [13], in experiment [14], in experiment [15], in experiment [16] and in [17] was inactive. The outcome in experiment [18] and in [19] was inactive.
With `N#[N+]c1ccc2c(S(=O)(=O)[O-])cccc2c1O`, the result in experiment [1], in experiment [2], in [3], in experiment [4], in experiment [5] and in [6] was inactive. Besides, the outcome in experiment [7], in [8], in [9], in experiment [10], in experiment [20] and in experiment [11] was inactive. Also, the outcome in experiment [12], in experiment [13], in experiment [14], in experiment [15], in experiment [16] and in [17] was inactive. Besides, the outcome in experiment [18] and in experiment [19] was inactive.
For the compound `CC=CC(F)(F)C(F)(F)C(F)(F)F`, the call in [1], in experiment [2] and in experiment [3] was inactive.
As to `CC(C)c1ccc2c(C(C)C)cc(C(C)C)c(S(=O)(=O)O)c2c1`, the compound was classed as inactive in experiment [1]. Besides, in experiment [2], the AC50 was 18.2 µM (active).
Regarding `OCCN(CCO)c1ccccc1`, the compound was classed as inactive in [1], in experiment [2] and in [3].
As for `C=C(C)CCO`, the call in experiment [1] and in [3] was inactive. For the same compound, the half-maximal activity concentration (AC50) in experiment [2] is 63.9 µM (active).

Broadly, the AC50 is the concentration giving half of the maximal activity seen.

The values are drawn from PubChem BioAssay (EPA / NIEHS).
